HCV inhibitor – HCV inhibition; Huh7.5.1 HCVcc-Cre infection, luciferase reporter, 44 h; Potency, µM (titrated, usually from 41.8 µM), for the others: at the top dose activity change, negative = inhibition, actives largely listed as inhibitors; actives 3.4% (n = 340,000); active = well fitted inhibition curve with a large enough effect; inconclusive = small, poorly fitted or top-dose-only effect, or another doubt; inactive = no such curve, though single readings can be large or run the other way; note: potency is the fitted concentration of half-maximal effect
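Compounds are dispensed onto cells plated 4 h earlier at 1,000 per well, with HCVcc-Cre virus (about 0.5 moi) added next. Following 44 h of culture, luminescent signal is measured for 15 sec after 15 min with substrate at room temperature.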
Vaccinia mCherry – vaccinia inhibition (mCherry reporter) | Vaccinia virus mCherry reporter infection, fluorescence | Potency, µM (series often up to 36.5 µM), without a hit: at the top dose activity change, negative = inhibition, actives largely listed as inhibitors | actives 0.63% (n = 310,000); calls by dose curve; tested in A549 cells; note: potency is the fitted concentration of half-maximal effect; nearly all actives have a fitted effect of over 35% in size
VACV Venus inh – inhibitors of vaccinia virus (Venus reporter). actives 0.46% (n = 330,000). Potency, µM (titrated, usually from 36.5 µM), for inactives: at the top dose activity change, negative = inhibition, usual class: inhibitors. Vaccinia virus Venus reporter expression, fluorescence; calls by dose curve; tested in A549 cells; note: potency is the fitted concentration of half-maximal effect; nearly all actives have a fitted effect of over 30% in size
HCMV antiviral – blocks human cytomegalovirus replication; HFF cells, HCMV-luciferase reporter, 72 h; active compounds read low; activity change, negative = inhibition, % at 57.5 µM; actives 4.5% (n = 410,000); AID 1259415; in the data active = activity change below about -60%; inconclusive = no clear call, values can overlap the other calls; inactive = above about -39%
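After 16 h attachment at 37C, HFF cells received test compound and HCMV-luciferase (1 PFU/cell); reporter luminescence read 72 h later, data normalized against buffer-only and known inhibitor Salinomycin.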
FMDV antiviral – foot and mouth disease virus antiviral activity; Potency, µM (titrated, usually from 57.9 µM), for inactives: top-dose activity change, negative = inhibition, actives largely listed as inhibitors; FMDV antiviral cell-based qHTS; actives 1.2% (n = 410,000); calls by dose curve; tested in HEK293T cells; note: read-out not given here; potency is the fitted concentration of half-maximal effect; nearly all actives have a fitted effect of over 45% in size
Starred values were filed as active, the others as inactive; i = inactive; ? = inconclusive; · = no result given; [ ] = another dose, or the depositor's remark. Shown are actives, neighbours in structure and some others; about 7.3% of the full set was active somewhere. % is set by controls: 0 for no effect and ±100 for the full control effect.

SMILES	HCV inhibitor	Vaccinia mCherry	VACV Venus inh	HCMV antiviral	FMDV antiviral
Cc1ccc(Sc2c(CO)c(-c3ccccc3)nn2C)cc1	?	?	?	-83*	?
CC(C)c1ccc(S(=O)(=O)N2CCN(C(=O)Cc3ccsc3)CC2)cc1	-6%	-21%	-25%	-13	9%
COc1cc(CC(=O)OCc2ccccc2F)cc(OC)c1OC	?	-3%	-5%	-16	-2%
O=C(Cc1c2ccccc2nc2ccccc12)c1ccccc1	-19%	0%	-19%	11	-23%
COc1ccc(C2=Nn3c(nnc3-c3ccccc3Cl)SC2)cc1OC1CCOC1 (centres undefined)	·	·	·	20	33%
COc1ccccc1OCCC(=O)O	0%	i	10%	-91*	-9%
OC(COc1ccc(CNCCc2ccc(C(F)(F)F)cc2)cc1)CN1CCCCC1 (centres undefined)	5µM*	-13%	10%	-80*	-22%
O=C(NCc1cccnc1)c1ccc2sc([C@@H]3O[C@H](CO)[C@H](O)[C@H](O)[C@H]3O)nc2c1	·	5%	4%	?	-12%
CCCNC(=O)C[C@@H]1C[C@@H]2c3cc(NS(=O)(=O)c4ccc(OC)cc4)ccc3O[C@@H]2[C@@H](CO)O1	·	i	-12%	-14	1%
CCCCn1c(CN2CCN(c3cccc(Cl)c3)CC2)nc2c1c(=O)n(C)c(=O)n2C	?	·	·	-89*	-21%
CCCCN(CCCNC(=O)Cn1nc(CC)n2c(cc3sc(C)cc32)c1=O)Cc1ccccc1	8.9µM*	·	·	-25	-8%
COc1ccc(CNCCC(c2ccc(OC(C)C)cc2)c2ccccc2OC)cc1OC (centres undefined)	13µM*	-11%	-17%	-98*	?
CCOc1ccccc1C1CC(=O)Nc2cc3c(cc21)OCCO3 (centres undefined)	?	·	·	-99*	18µM*
COc1cccc(-c2c(NC(=O)c3ccco3)oc3ccccc3c2=O)c1	0.32µM*	11%	-2%	-18	-14%
COc1ccc(CC(=O)NO)cc1OC	·	-1%	-14%	·	·
Cc1ccc(N=Nc2ccc(N)cc2C)c(S(N)(=O)=O)c1	?	-30%	-14%	70	49%
Cc1cc(NC(=O)CN2C(=O)c3cccnc3Sc3ccccc32)ccc1Br	·	-30%	?	55	1%
CCCCn1c(N)c(N(C)C(=O)c2ccc(Br)o2)c(=O)[nH]c1=O	7%	·	·	0	-6%
O=C(CN1CCN(Cc2ccccc2)CC1)Nc1ccc(Br)cc1	-21%	·	·	-10	-14%
O=C1N=C(N2CCCCC2)S/C1=C\c1ccccc1F	-23%	-24%	-21%	14	86%
O=C(CCCCn1ccc(=O)[nH]c1=O)Nc1ccc(O)c(C(=O)O)c1	0%	i	-2%	-19	9%
CCOC(=O)C1(CCOc2ccccc2)CCN(Cc2cccc3c2OCO3)CC1	10µM*	-8%	-18%	-38	?
COc1ccccc1CNC(=O)COC(=O)c1c(C)nn(-c2ccccc2)c1Cl	11µM*	·	·	-5	1%
COc1cc(C2C(=O)N(C3CCCCC3)CC(=O)N2C2CCCCC2)ccc1OC(C)C (centres undefined)	·	-9%	0%	-16	-21%
Cc1cccc(-c2noc(CCCC(=O)Nc3cccnc3)n2)c1	?	-21%	-5%	-25	-24%
SMILES	HCV inhibitor	Vaccinia mCherry	VACV Venus inh	HCMV antiviral	FMDV antiviral
CC(=O)OC[C@@H]1CN(Cc2cccc(C(F)(F)F)c2)C[C@H](n2cnc3c(NCc4ccco4)ncnc32)O1	·	7%	-2%	?	-18%
O=c1c2ccccc2nc(/C=C/c2cc(Br)ccc2O)n1CCCO	?	11µM*	?	-96*	25µM*
O=C(c1ccc(-c2cccc([N+](=O)[O-])c2)o1)N1CCN(c2ccc([N+](=O)[O-])cc2)CC1	?	-7%	-2%	-61*	?
Cc1cccc(N2CCN(c3ncnc4c3nc3n4CCCCC3)CC2C)c1 (centres undefined)	·	?	?	-98*	2.2µM*
COC(=O)c1ccccc1NC(=O)c1ccccc1OC	11µM*	·	-15%	8	-23%
CCc1cccc2c1Sc1ccccc1CC2N1CCNCC1 (centres undefined)	?	·	·	-98*	?
CSc1ccc(CNC(=O)c2ccc(NC(=O)c3nsc4ccccc34)cc2)cc1	·	-8%[7.34 µM]	-5%[7.34 µM]	-96*	-5%
C[C@@H]1CN([C@H](C)CO)S(=O)(=O)c2ccc(Br)cc2O[C@H]1CN(C)CC1CCOCC1	·	·	·	-22	·
CCn1c(SCC(=O)N2CCC(C)CC2)nnc1-c1ccccc1O	·	-9%	-10%	-4	-3%
CC1(C)Cc2c(c(N3CCOCC3)nc3sc(C(=O)Nc4ccc(Cl)cc4)c(N)c23)CO1	4%	-18%	9%	94	-18%
C#CCN1C=CC(=O)[C@@H](O)[C@H]1c1ccccc1Br	5.6µM*	-16%	3%	-12	-11%
CN(C)S(=O)(=O)Oc1ccc(Cl)cc1C(=O)Nc1cccc(C(F)(F)F)c1	11µM*	·	·	146	-22%
CC(C)c1ccc(NC(=O)Cn2c(=O)n(CC3CCC(C(=O)NCCc4ccccc4)CC3)c(=O)c3ccccc32)cc1 (centres undefined)	·	-27%	-17%	35	-12%
